Results on 46 molecules are retold here after PubChem BioAssay AID2685 (National Center for Advancing Translational Sciences (NCATS), 2010).

Out of some 320,000 compounds screened, about 2,100 (0.66%) were called active. About 53% were inconclusive and are not listed. Calls come from the whole dose curve; as a rule, active = well fitted inhibition curve with a large enough effect in the signal ratio, with a control signal flat (not every such curve was filed as active); inconclusive = small, poorly fitted or top-dose-only effect, or effect the other way, or a change in a side signal; inactive = flat fitted curve, though single readings scatter; the % refers to the signal ratio. The entries come from a sample that favours actives as a whole.
Potency is the fitted concentration of half-maximal effect.

The nature of the assay: qHTS Assay for Lipid Storage Modulators in Drosophila S3 Cells.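 For cell number change: cells counted by Cell Tracker Red CMTPX staining in the red channel.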 For lipid storage change, negative = inhibition: % is set by controls: 0 for no effect and ±100 for the full control effect. The settings on record: BODIPY lipid droplet fluorescence, 18-24 h, cells fed with added oleic acid; cell number change: measured here: cell count max response; series mostly up to 46.1 µM; lipid storage change, negative = inhibition: at the top concentration. The procedure, abridged:
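Drosophila S3 cells got compounds at several concentrations plus oleic acid (400 uM solution). Laser-scanning cytometry with 488 nm excitation read lipid droplets at 500-530 nm and cells at 575-640 nm. Percent activity was relative to 20 uM Triacsin C.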
Background: qHTS replaces the single test concentration by a dilution series.
As to `CCNc1oc(/C=C/c2ccc(OCC)cc2)nc1C#N`, the “lipid storage change, negative = inhibition” value is -17.7% (inactive) and the cell number change is -11.4%.

`O=C(CN(Cc1ccc(F)cc1)S(=O)(=O)c1ccccc1)N1CCCCC1`: the call was inactive and the cell number change is -14.4%.

In the case of `O=C(CSc1ncnc2nc[nH]c12)c1ccc(Cl)cc1`, the “lipid storage change, negative = inhibition” value was 4.43% (inactive) and the cell number change is -11.7%.

With `CSC(=NC1CCCCC1)NS(=O)(=O)c1ccccc1`, the outcome was inactive.

In the case of `Cc1ccc(S(=O)(=O)c2cc3c(=O)n4cc(C)ccc4nc3n(CC3CCCO3)c2=N)cc1` (configuration not stated), the result was inactive and the cell number change was found to be -5.73%.

For the molecule `Cc1ccc(N(CC(=O)NC2CCCCC2C)S(=O)(=O)c2c(C)noc2C)cc1` (configuration not stated), the molecule was classed as inactive and the cell number change amounted to 1.18%.

`COc1ccc(C2=CC(=O)C[C@H](c3ccc(F)cc3)C2)cc1F`: the call was inactive.

`Clc1ccc(NNc2ccnc3cc(Cl)ccc23)cc1`: the “lipid storage change, negative = inhibition” value was 7.38% (inactive) and the cell number change is 9.5%.

Turning to `COc1ccc(/C(O)=C2/C(=O)C(=O)N(CCN(C)C)C2c2ccccc2)cc1Cl` (configuration not stated), the “lipid storage change, negative = inhibition” value was 4.66% (inactive) and the cell number change stood at -4.09%.

Turning to `CN(C)CCn1c2ccccc2c2nc3ccc([N+](=O)[O-])cc3cc21`, the Potency is 7.31 µM (active) and the cell number change is -46.5%.

Take `CCOC(=O)CN(C(=O)CSc1nnc(-c2ccncc2)n1CCCOC)c1ccccc1`: the “lipid storage change, negative = inhibition” value was -0.702% (inactive) and the cell number change worked out at -3.7%.

For the molecule `Cc1ccc(S(=O)(=O)C2(C(=O)NC3CCCCC3C)CC2)cc1` (configuration not stated), the “lipid storage change, negative = inhibition” value is -7.07% (inactive) and the cell number change is -11.4%.

Turning to `O=C(CCSc1ccccc1)Nc1ccccc1Br`, the “lipid storage change, negative = inhibition” value was -12.8% (inactive) and the cell number change is 3.05%.

With `Cc1cc(C(F)(F)F)nn1CC(=O)NCc1cccs1`, the “lipid storage change, negative = inhibition” value is 20.9% (inactive) and the cell number change was 3.66%.

Regarding `CCOC(=O)C1=C(C)NC(=O)NC1c1ccc(OC(=O)c2ccco2)cc1` (configuration not stated), the “lipid storage change, negative = inhibition” value was 3.41% (inactive) and the cell number change is -14%.

Consider `COc1ccc(C(=O)OCc2ccc(C)cc2)cc1S(=O)(=O)N1CCOCC1`, for which the “lipid storage change, negative = inhibition” value was 15.6% (inactive) and the cell number change was 0.435%.

Take `O=C(Nc1ccc(F)cc1)c1ccc2[nH]c(=O)c(=O)[nH]c2c1`: the “lipid storage change, negative = inhibition” value was -21.9% (inactive) and the cell number change was found to be 25.6%.

As to `CCOc1ncccc1C(=O)N(CC)CC(=O)NCc1ccc(F)cc1`, the Potency is 3.66 µM (active) and the cell number change was 4.96%.

Consider `CC(=O)c1ccc(NC2OC(CO)C(O)C(O)C2O)cc1` (configuration not stated), for which the Potency was 32.6 µM (active) and the cell number change is -9.97%.

Take `CC(C)C(OC(=O)c1ccco1)C(=O)NC1CCCCC1` (configuration not stated): the “lipid storage change, negative = inhibition” value is 4.26% (inactive) and the cell number change is 10.7%.

On to `CC(=O)c1ccc(OCCCC(=O)Nc2cccc(S(=O)(=O)N(C)C)c2)cc1`, for which the “lipid storage change, negative = inhibition” value was 2.99% (inactive) and the cell number change worked out at 1.3%.

Regarding `O=C(CCC(=O)N1CCOc2ccccc21)Nc1cc(F)ccc1F`, the “lipid storage change, negative = inhibition” value is -28.3% (inactive) and the cell number change was determined as -2.02%.

Consider `CC(C)NC(=O)CN(Cc1ccc2c(c1)OCO2)C(=O)CCC(=O)Nc1ccccn1`, for which the Potency was 18.4 µM (active) and the cell number change is 0.42%.

Regarding `O=C(NCc1csc(-c2cccs2)n1)Nc1ccc(C(F)(F)F)cc1`, the “lipid storage change, negative = inhibition” value is -3.23% (inactive) and the cell number change is -0.569%.

Take `CCc1c(C)sc(NC(=S)N2CCN(C(=O)C3CCCO3)CC2)c1C(=O)OC` (configuration not stated): the call was inactive.

With `CCOC(=O)c1cc(=O)c2c([N+](=O)[O-])ccc(OC)c2o1`, the “lipid storage change, negative = inhibition” value is -7.08% (inactive) and the cell number change is -14.1%.

Turning to `c1ccc(C[C@H]2CNCCN2CCc2cccc3ccccc23)cc1`, the “lipid storage change, negative = inhibition” value is 2.45% (inactive) and the cell number change was -0.264%.

Turning to `CCc1c(C)sc(NC(=O)c2cc(C(C)C)on2)c1C#N`, the result was inactive and the cell number change was found to be 4.86%.

In the case of `COc1ccc(C(=O)N(CCc2ccccc2)Cc2cccs2)c(OC)c1`, the Potency was 13 µM (active) and the cell number change was -11.1%.

For the molecule `Cc1ccc(S(=O)(=O)N2CCN(S(=O)(=O)c3ccc(C)cc3)C3OCCOC32)cc1` (configuration not stated), the result was inactive and the cell number change was -0.0898%.

As to `O=S(=O)(NCc1ccccn1)C(F)(F)F`, the “lipid storage change, negative = inhibition” value was -17.1% (inactive) and the cell number change is 15.5%.

With `COc1ccc(C)cc1S(=O)(=O)N1CCCCC1`, the “lipid storage change, negative = inhibition” value is 9.28% (inactive) and the cell number change was 6.88%.

On to `CCOC(=O)c1[nH]c(C)c(C(=O)NCCCN2CCOCC2)c1C`, for which the “lipid storage change, negative = inhibition” value is 10.9% (inactive) and the cell number change was found to be 18.3%.

For `CC(=O)c1ccc(NC(=O)/C(=C\c2cccs2)NC(=O)c2ccco2)cc1`, the “lipid storage change, negative = inhibition” value is -8.78% (inactive) and the cell number change was 17%.

`COc1ccc(CNC(=O)CN2C(=O)NC3(CCCCCC3)C2=O)cc1OC`: the “lipid storage change, negative = inhibition” value is -22.1% (inactive) and the cell number change was -8.33%.

With `CCCc1cc(=O)n2[nH]c(C)c(-c3ccc(OC)cc3)c2n1`, the Potency is 18.4 µM (active) and the cell number change amounted to 16.5%.

As to `CCN(CC)c1ccc(/C=N/NC(=S)NC)c(O)c1`, the “lipid storage change, negative = inhibition” value was -4.58% (inactive) and the cell number change is 2.22%.

Consider `Cc1ccccc1NC(=O)c1c(C)cc(=O)oc1C`, for which the “lipid storage change, negative = inhibition” value was -2.94% (inactive).

As for `Cc1ccc(NC(=O)c2ccc(CN3CCc4ccccc4C3)cc2)cc1`, the “lipid storage change, negative = inhibition” value was 9.69% (inactive) and the cell number change was 6%.

With `CCC(C)c1ccc(NC(=O)Nc2cnccn2)cc1` (configuration not stated), the “lipid storage change, negative = inhibition” value was -6.7% (inactive) and the cell number change is 13.7%.

On to `CCOc1c(Br)cc(CNc2ccc(N3CCOCC3)cc2)cc1OC`, for which the “lipid storage change, negative = inhibition” value was -18.5% (inactive) and the cell number change was -20.8%.

With `CCOC(=O)N1CCN(C(=O)c2ccc3c(=O)n(CCc4ccc(OC)c(OC)c4)c(=O)[nH]c3c2)CC1`, the Potency was 1.3 µM (active) and the cell number change is 12.7%.

Turning to `Cc1nnc(-c2cccc(C(F)(F)F)c2)nc1N1CCOCC1`, the molecule was called inactive.

As for `CCc1c(C(C)S(=O)(=O)c2ccc(C)cc2)[nH]c(=O)n1-c1ccc(C)cc1` (configuration not stated), the Potency was 29.1 µM (active) and the cell number change stood at -0.34%.

On to `CCn1cc(C(=O)NCCN(CC(C)C)CC(C)C)c(=O)c2cc(S(=O)(=O)N3CCOCC3)ccc21`, for which the Potency was 7.31 µM (active) and the cell number change was 0.403%.

For `O=CN1CCN(C(=O)c2ccccc2Cl)CC1`, the Potency was 16.4 µM (active) and the cell number change came out at -3.9%.
